From PubChem BioAssay
Activity calls are given as the source filed them. Unless noted, the rule behind the calls is not given here.

Experiments:
[1] = HepG2 liver cancer cell viability effects, profiling panel, resazurin fluorescence, 24 h, PK04 Diversity Set (AID 1172); conditions: higher = more signal; note: test concentration not given here
[2] = basal S. cerevisiae growth modulation, no modifier, primary screen, OD600, strain BY4716, 24 h, basal condition (AID 1173); conditions: OD600, 24 h, higher = more signal, called active from +8 up or from −8 down
[3] = MM1S myeloma cell viability, profiling panel, resazurin fluorescence, basal, 24 h, PK04 Diversity Set (AID 1174); conditions: higher = more signal, called active from +8 up or from −8 down;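 note: MM1S multiple myeloma cell line; test concentration not given here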
[4] = molecular target: Dihydroorotate dehydrogenase (quinone), mitochondrial (Plasmodium falciparum (isolate 3D7)) (UniProt Q08210); test: PfDHODH enzyme inhibitors, primary screen, biochemical, C-terminal His tag, absorbance 600 nm (AID 1175); conditions: DCIP absorbance 600 nm, higher = more signal, called active from +8 up or from −8 down;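 note: recombinant parasite enzyme with a five histidine tag at its C terminus; test concentration not given here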
Sequence of Dihydroorotate dehydrogenase (quinone), mitochondrial (Plasmodium falciparum (isolate 3D7)) (Q08210 whole entry, looked up): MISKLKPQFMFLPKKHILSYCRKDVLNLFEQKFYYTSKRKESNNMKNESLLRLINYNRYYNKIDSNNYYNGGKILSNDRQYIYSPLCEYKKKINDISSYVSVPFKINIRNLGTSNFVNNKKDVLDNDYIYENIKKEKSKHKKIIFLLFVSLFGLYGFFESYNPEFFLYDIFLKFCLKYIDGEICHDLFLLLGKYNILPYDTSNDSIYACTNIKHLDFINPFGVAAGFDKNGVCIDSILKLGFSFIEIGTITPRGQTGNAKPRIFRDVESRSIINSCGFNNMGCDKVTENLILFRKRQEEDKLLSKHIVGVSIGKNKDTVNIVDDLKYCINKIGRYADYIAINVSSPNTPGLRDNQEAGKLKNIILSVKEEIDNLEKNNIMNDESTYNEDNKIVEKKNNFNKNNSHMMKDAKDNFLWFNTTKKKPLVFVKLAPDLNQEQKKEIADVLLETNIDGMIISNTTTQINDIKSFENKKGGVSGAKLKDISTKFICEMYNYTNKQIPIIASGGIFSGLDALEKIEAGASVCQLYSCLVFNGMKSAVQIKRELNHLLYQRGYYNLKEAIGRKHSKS

[5] = P. aeruginosa biofilm formation inhibitors, primary screen, strain PAO1, LB-PBS medium, absorbance 600 nm (AID 1176); note: test concentration not given here; conditions: P. aeruginosa PAO1 growth/biofilm, A600, 12 h; higher = more signal
[6] = S. cerevisiae RM11-1a growth modifiers, primary screen, strain RM11-1a, OD600, basal, 24 h (AID 1177); conditions: OD600, 24 h, higher = more signal, called active from +8 up or from −8 down;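 note: cultures grown under basal conditions with no added stressor; test concentration not given here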
[7] = E. coli acrAB mutant growth effects, primary screen, E. coli filamentation inducers, strain DRC39, OD650, 24 h (AID 1178); conditions: higher = more signal, called active from +8 up or from −8 down;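 note: growth measured as culture turbidity by optical density at 650 nm; test concentration not given here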
[8] = E. coli acrAB mutant growth effects, primary screen, E. coli filamentation inducers, strain DRC39, OD650, 48 h (AID 1179);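 note: screen aims at cell division blockers that make cells filament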; conditions: E. coli DRC39 delta-acrAB growth, higher = more signal, called active from +8 up or from −8 down
[9] = RPMI8226 myeloma cell viability, profiling panel, resazurin fluorescence, basal, 24 h, PK04 Diversity Set (AID 1180); conditions: higher = more signal;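 note: RPMI8826 multiple myeloma cell line at 5000 cells per well; test concentration not given here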
[10] = molecular target: E3 ubiquitin-protein ligase XIAP (Homo sapiens) (UniProt P98170); test: XIAP binders, primary screen, biophysical, small-molecule microarray, fluorescence 635 nm (AID 1181); conditions: small-molecule microarray binding, higher = more signal;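 note: score merges 667 nm emission and signal to noise over triplicate slides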
Sequence of E3 ubiquitin-protein ligase XIAP (Homo sapiens) (P98170 whole entry, looked up): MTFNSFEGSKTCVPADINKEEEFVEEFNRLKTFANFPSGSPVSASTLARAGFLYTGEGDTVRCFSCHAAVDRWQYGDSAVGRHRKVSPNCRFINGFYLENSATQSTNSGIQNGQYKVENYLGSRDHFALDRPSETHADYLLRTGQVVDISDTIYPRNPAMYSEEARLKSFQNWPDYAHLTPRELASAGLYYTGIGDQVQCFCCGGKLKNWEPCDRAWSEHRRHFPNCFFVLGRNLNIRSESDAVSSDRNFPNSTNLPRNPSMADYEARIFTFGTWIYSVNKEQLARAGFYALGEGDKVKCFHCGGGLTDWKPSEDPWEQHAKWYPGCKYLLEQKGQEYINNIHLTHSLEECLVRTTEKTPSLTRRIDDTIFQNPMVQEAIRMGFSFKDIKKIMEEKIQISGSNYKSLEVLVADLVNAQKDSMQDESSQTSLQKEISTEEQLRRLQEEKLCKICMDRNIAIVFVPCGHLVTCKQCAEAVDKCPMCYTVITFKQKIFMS

Row | SMILES | z-score [1] | z-score [2] | z-score [3] | composite z-score [4] | z-score [5] | z-score [6] | z-score [7] | z-score [8] | z-score [9] | composite z-score [10]
1 | Nc1cc(Br)ccc1C(=O)O | 0.615 | -0.811 (inactive) | 1.11 (inactive) | -0.627 (inactive) | -0.612 (inactive) | -0.127 (inactive) | 0.37 (inactive) | -0.138 (inactive) | 1.29 | 0.0837
2 | CCOC(=O)C1=CCN(S(=O)(=O)c2ccc(C)cc2)C1c1ccccc1 (stereo not given) | -0.17 | 0.218 (inactive) | -0.612 (inactive) | -0.551 (inactive) | 0.449 (inactive) | 0.58 (inactive) | -0.564 (inactive) | -0.359 (inactive) | -1.01 | -0.0957
3 | COCCOC(=O)N1C(=O)[C@@]2(c3cc(C#Cc4ccc(OC)cc4)ccc31)[C@H](c1ccc(OCCO)cc1)N1[C@H](c3ccccc3)[C@H](c3ccccc3)OC(=O)[C@H]1[C@@H]2C(=O)Nc1nc2ccccc2s1 | 1.62 | 1.21 (inactive) | -0.606 (inactive) | -1 (inactive) | 1.5 (inactive) | 1.56 (inactive) | 0.0318 (inactive) | -0.389 (inactive) | 0.46 | 0.259
4 | C=CC[C@H](OC(=O)Nc1ccc(SC)cc1)c1ccc(OCCO)cc1 | 0.826 | -3.71 (inactive) | 0.819 (inactive) | -1.51 (inactive) | 0.119 (inactive) | 1.07 (inactive) | -0.0217 (inactive) | -0.254 (inactive) | 0.194 | 0.0264
5 | COC(=O)[C@@]1(Cc2ccc(F)cc2)[C@H]2c3cc(C(=O)N(C)C)n(Cc4ccc(O)c(OC)c4)c3C[C@H]2CN1C(=O)c1ccccc1 | -0.338 | 1.15 (inactive) | 0.0463 (inactive) | -0.764 (inactive) | 1.72 (inactive) | 0.301 (inactive) | 0.373 (inactive) | -1.35 (inactive) | -0.997 | 0.0812
6 | CC(C)C[C@@H]1NC(=O)CNC(=O)[C@@]23C(=O)N[C@@H](Cc4ccccc4)C2[C@H](C)[C@@]2(C)O[C@H]2C3/C=C/C/C=C\CNC1=O (stereo not given in full) | 0.544 | 0.205 (inactive) | 0.339 (inactive) | 0.084 (inactive) | 1.31 (inactive) | 0.0082 (inactive) | 0.387 (inactive) | 0.394 (inactive) | 0.663 | -0.164
7 | COCCOC(=O)N1C(=O)[C@@]2(c3cc(C#CC4(O)CCCCCC4)ccc31)[C@H](C(=O)N1CCN(c3ncccn3)CC1)[C@H]1C(=O)O[C@H](c3ccccc3)[C@H](c3ccccc3)N1[C@@H]2c1ccccc1OCCO | 0.212 | 2.67 (inactive) | -0.194 (inactive) | 0.97 (inactive) | 2.12 (inactive) | 3.05 (inactive) | -0.322 (inactive) | -0.473 (inactive) | 0.177 | -0.068
8 | C=CCC(OC(C)=O)[C@@H]1[C@@H](N(Cc2cccc3ccccc23)C(=O)Cc2ccc(F)cc2)c2cc(OCCCO)ccc2N1C(=O)c1ccc(-c2ccccc2)cc1 (stereo not given in full) | -0.271 | 0.388 (inactive) | -0.0279 (inactive) | 0.366 (inactive) | 0.231 (inactive) | -0.163 (inactive) | -0.386 (inactive) | -0.0169 (inactive) | 0.336 | 0.0623
9 | COc1ccc([Si](C)(C)[C@@H]2[C@@H](CC(=O)N3Cc4ccccc4C[C@H]3CO)O[C@]3(C(=O)N(c4ccccc4)c4ccccc43)[C@H]2C)cc1 | -1.05 | 0.318 (inactive) | -2.64 (inactive) | 1.13 (inactive) | 0.626 (inactive) | 2.42 (inactive) | 0.33 (inactive) | -0.165 (inactive) | -4.45 | 2.42
10 | COC(=O)[C@@]1(Cc2ccccc2)[C@H]2c3cc(C(=O)N(C)C)n(CCn4cc([N+](=O)[O-])nc4C)c3C[C@H]2CN1C(=O)c1ccccc1 | 0.002 | 0.815 (inactive) | -0.271 (inactive) | -0.831 (inactive) | 1.41 (inactive) | -0.68 (inactive) | -0.211 (inactive) | 0.145 (inactive) | 0.413 | 1.01
11 | COc1ccc(CCNC(=O)[C@@]2(Cc3ccccc3I)c3ccccc3C(=O)N(Cc3ccccc3Cl)[C@H]2c2ccc(CO)cc2)cc1 | -0.0135 | -0.564 (inactive) | 0.0755 (inactive) | -0.902 (inactive) | 0.751 (inactive) | -0.377 (inactive) | -0.432 (inactive) | -0.638 (inactive) | -0.978 | 0.262
12 | C=CCC(OC(C)=O)[C@@H]1[C@@H](N(Cc2ccc(-c3cccc(C(F)(F)F)c3)o2)C(=O)c2ccc(C)cc2)c2cc(OCCCO)ccc2N1C(=O)Cc1ccc(OC)cc1 (stereo not given in full) | 0.91 | -0.455 (inactive) | 0.104 (inactive) | -1.55 (inactive) | -0.194 (inactive) | 0.74 (inactive) | 0.145 (inactive) | 1.11 (inactive) | 1.11 | 0.0871
13 | COC(=O)[C@@]1(Cc2ccc(OC)cc2)[C@H]2c3cc(C(=O)N4CCCC4)n(Cc4ccc(OC(F)(F)F)cc4)c3C[C@H]2CN1C(=O)c1ccccc1 | -0.0938 | 1.82 (inactive) | -1.43 (inactive) | -0.731 (inactive) | 0.343 (inactive) | 0.755 (inactive) | -0.0079 (inactive) | 0.513 (inactive) | -2.54 | 0.0479
14 | COCCOC(=O)N1C(=O)[C@@]2(c3cc(C#CCNC(N)=O)ccc31)[C@H](c1ccc(O)cc1)N1[C@H](c3ccccc3)[C@H](c3ccccc3)OC(=O)[C@H]1[C@@H]2C(N)=O | 1.18 | 0.282 (inactive) | -0.96 (inactive) | 0.329 (inactive) | 0.0568 (inactive) | 0.203 (inactive) | 0.507 (inactive) | 1.28 (inactive) | -0.938 | 0.0372
15 | CCCC=C(CCC)[C@@H](NS(=O)(=O)c1cccc2cccnc12)c1ccc(-c2ccccc2)cc1 | 1.15 | 0.928 (inactive) | 1.02 (inactive) | -0.0926 (inactive) | -0.787 (inactive) | 0.52 (inactive) | -0.24 (inactive) | -0.342 (inactive) | 1.27 | 0.072
16 | CC1(C)C(=O)C(c2ccccc2)=C2CN3C(=O)N(CCc4ccccc4)C(=O)C3(Cc3ccc(C(F)(F)F)cc3)C=C21 (stereo not given) | -0.967 | 1.72 (inactive) | -1.33 (inactive) | 0.46 (inactive) | 0.0539 (inactive) | 1.9 (inactive) | -1.01 (inactive) | -0.756 (inactive) | -1.03 | 0.0322
17 | CC(=O)NCCCC[C@@H]1NC(=O)[C@@H]2C[C@H](C(=O)NCCCCCCN)[C@H](c3cccc(OCCO)c3)N2C1=O | -0.55 | -0.652 (inactive) | -0.152 (inactive) | 0.23 (inactive) | -0.0617 (inactive) | -0.158 (inactive) | -0.0095 (inactive) | 0.211 (inactive) | -0.257 | 0.0896
18 | CN(C)CCCNC(=O)[C@@H]1c2ccccc2C(=O)N(C2CCCCC2)[C@H]1c1ccc(CO)cc1 | 0.848 | -0.737 (inactive) | 0.749 (inactive) | -0.151 (inactive) | 0.0714 (inactive) | 0.409 (inactive) | -0.101 (inactive) | 0.515 (inactive) | 0.988 | -0.157
19 | COc1ccc(C(O)C2C=CC3C(=O)N(c4ccccc4)C(=O)C3N2Nc2ccccc2)cc1 (stereo not given) | -0.377 | -2.39 (inactive) | -0.582 (inactive) | 0.618 (inactive) | 0.571 (inactive) | -0.0179 (inactive) | -0.519 (inactive) | -0.43 (inactive) | -0.841 | 0.438
20 | [N-]=[N+]=NCc1ccccc1[C@H]1OC(c2ccc(OCCCO)cc2)=N[C@@]1(Cc1ccccc1)C(=O)NCCN1CCOCC1 | 0.292 | -1.62 (inactive) | -0.206 (inactive) | -0.905 (inactive) | 1.26 (inactive) | -0.557 (inactive) | 2.89 (inactive) | 0.763 (inactive) | 0.16 | 0.785
21 | C=C[C@H](C)[C@H](OC(=O)Nc1ccc(OC)cc1)c1ccc(OCCO)cc1 | -0.178 | -5.91 (inactive) | 1.69 (inactive) | -0.285 (inactive) | 0.413 (inactive) | -0.354 (inactive) | 1.43 (inactive) | 0.465 (inactive) | 0.603 | 0.34
22 | CC(C)CNC(=O)[C@@]1(C)c2ccccc2C(=O)N(Cc2cc(C(F)(F)F)cc(C(F)(F)F)c2)[C@H]1c1ccc(CO)cc1 | -0.402 | 0.145 (inactive) | -0.47 (inactive) | 0.24 (inactive) | -0.0933 (inactive) | -0.46 (inactive) | 0.162 (inactive) | 0.644 (inactive) | 0.364 | -0.206
23 | COCCCNC(=O)[C@@]1(c2ccc([N+](=O)[O-])cc2)CC(=O)N(C(C)C)[C@@H]1c1ccc(CO)cc1 | 0.145 | -0.569 (inactive) | 0.879 (inactive) | -0.499 (inactive) | 0.0561 (inactive) | -0.203 (inactive) | 0.0472 (inactive) | -0.0495 (inactive) | 1.24 | 0.0223
